Results as given in PubChem BioAssay AID2391 (Southern Research Specialized Biocontainment Screening …, 2010).
Among all 310,000 compounds or so, about 410 (0.13%) were called active. About 2% were inconclusive and are not listed. No rule for the calls is given here. The list is a sample of the results. Measured potencies and affinities stand elsewhere.

Assay: inhibition of RSV-induced cytopathic effect – HEp-2 cells, primary 10 µM value included (AID 2391)
Details: at 10 µM, stronger effect = higher value

Compound | CPE inhibition
CC(C)CNC(=O)c1cccc(NC(=O)Cc2ccc(Br)cc2)c1 | 15.3% (inactive)
CC(=O)/C(C#N)=C1\NC(=O)C(Cc2ccc(C)c(Cl)c2)S1 (configuration not stated) | 15% (inactive)
CC(=O)/C(C#N)=C1\NC(=O)C(Cc2ccc(F)cc2)S1 (configuration not stated) | 12.6% (inactive)
CCc1ccc(CC2S/C(=C(\C#N)C(C)=O)NC2=O)cc1 (configuration not stated) | 6.6% (inactive)
CC(=O)/C(C#N)=C1\NC(=O)C(Cc2cc(Cl)ccc2Cl)S1 (configuration not stated) | 14% (inactive)
CC1CCCN(c2nc3c(c(=O)n(C)c(=O)n3C)n2CCSc2nc3ccccc3o2)C1 (configuration not stated) | 1.2% (inactive)
COc1ccccc1NC(=O)C(=O)NCC1COc2ccccc2O1 (configuration not stated) | 5.12% (inactive)
NS(=O)(=O)c1ccc(CCNC(=O)CSc2nc3ccccc3c(=O)n2CCC(=O)N2CCCCC2)cc1 | 0.56% (inactive)
c1csc(-c2nc3ccccc3[nH]2)c1 | 4.14% (inactive)
Cn1c(=O)c2[nH]c(-c3ccccc3O)nc2n(C)c1=O | 9.42% (inactive)
c1ccc(-c2nc(-c3cccs3)[nH]c2-c2ccccc2)cc1 | 1.1% (inactive)
Cc1cc(=O)[nH]c(-c2ccccc2O)n1 | 0.17% (inactive)
O=S(=O)(NC(=NCc1ccccc1)c1ccccc1F)c1ccccc1 | 0.88% (inactive)
COc1ccc(CNC(=O)CN(Cc2ccc(F)cc2)C(=O)CCC(=O)Nc2nccs2)cc1 | 0.79% (inactive)
CC(OC(=O)c1cccc([N+](=O)[O-])c1)C(=O)NCc1ccc2c(c1)OCO2 (configuration not stated) | 2.66% (inactive)
COCc1cc(C)nc(NC2CC(C)(C)NC(C)(C)C2)c1C#N | -1.99% (inactive)
CCCn1c2ccccc2c2nnc(SCC(=O)Nc3cc(C)on3)nc21 | 1.54% (inactive)
Cn1c2ccccc2c2nnc(SCc3ccc4nonc4c3)nc21 | -0.67% (inactive)
CCn1c2ccccc2c2nnc(SCC(=O)Nc3c(C)n(C)n(-c4ccccc4)c3=O)nc21 | 17.8% (inactive)
C=CCn1c2ccccc2c2nnc(SCc3ccc4nonc4c3)nc21 | 3.57% (inactive)
Nc1nnc(COc2cccc(C(F)(F)F)c2)s1 | 1.04% (inactive)
COC(=O)c1ccc(C(=O)OC)c(NC(=O)C2CC2)c1 | 1.03% (inactive)
COc1ccc2cc(CN(CCCN3CCOCC3)Cc3nnnn3C3CCCC3)c(=O)[nH]c2c1 | -0.3% (inactive)

Compound | CPE inhibition
CCOc1ccccc1N(CC)C(=O)c1ccc2c(=O)n3c(nc2c1)CCCCC3 | 4.24% (inactive)
Cc1c(Cl)ccc2c1NC(=O)C21NC(CCC(N)=O)[C@H]2C(=O)N(c3ccc(Cl)cc3)C(=O)[C@H]21 (some centres not stated) | 2.04% (inactive)
C[N+](C)(C)CC/C=C1/c2ccccc2CSc2ccccc21 | -0.47% (inactive)
Cc1ccc(/C(=N\O)c2oc3c(C)c4oc(=O)cc(C)c4cc3c2C)cc1 | -1.6% (inactive)
C/C(=N\O)c1oc2ccc3c(C)cc(=O)oc3c2c1C | 21.3% (inactive)
CCC(Cc1ccccc1)NC(=O)C1CC1 (configuration not stated) | -0.41% (inactive)
O=[N+]([O-])c1ccc(CN2CCN(c3ccc([N+](=O)[O-])cc3)CC2)cc1 | 8.04% (inactive)
COc1ccc(CNC(=S)NCc2ccc(OC(C)C)cc2)cc1 | 3.45% (inactive)
COc1ccc(Nc2ncccc2C(=O)O)cc1 | -0.34% (inactive)
CC(C)c1ccc(Nc2ncccc2C(=O)O)cc1 | 10.4% (inactive)
CCOC(=O)c1c(C)nc2c(c1C)/C(=N/O)CC(C)(C)C2 | 5.56% (inactive)
COc1ccccc1CNC(=O)c1ccc(CS(=O)Cc2cccc(Cl)c2)o1 (configuration not stated) | 4.42% (inactive)
Cc1ccc(C2c3c(C)nn(-c4ccc([N+](=O)[O-])cc4)c3N=C3C(=O)Nc4ccccc4N32)cc1 (configuration not stated) | 3.63% (inactive)
Cc1nn(-c2ccc([N+](=O)[O-])cc2)c2c1C(c1ccc(OC(F)F)cc1)N1C(=N2)C(=O)Nc2ccccc21 (configuration not stated) | 6.37% (inactive)
O=C(c1ccc(F)cc1)C1CCN(C(=S)Nc2ccccc2Cl)CC1 | 2.44% (inactive)
Cc1cc(C(=O)Nc2c(C)nn(Cc3c(Cl)cccc3Cl)c2C)no1 | -0.07% (inactive)
Cc1nn(Cc2ccc(Cl)cc2)c(C)c1NC(=O)c1cc(C(C)C)on1 | 7.7% (inactive)
Cc1cc(C)n2nc(C(=O)N/N=C/c3c4ccccc4cc4ccccc34)nc2n1 | 3.03% (inactive)
CCCCN(CC)Cc1c(C)[nH]c2c(ccc3ccccc32)c1=O | 0.96% (inactive)
COc1ccc(-c2nnc3c4ccccc4c(C)nn23)cc1 | 4.75% (inactive)
COc1ccc(S(N)(=O)=O)cc1-c1nnc2c3ccccc3c(C)nn12 | 6.57% (inactive)
COc1ccc(S(=O)(=O)NCc2ccco2)cc1NC(=O)c1ccccc1 | 3.54% (inactive)
Cc1ccccc1-c1nnc2c3ccccc3c(C)nn12 | -1.91% (inactive)

Compound | CPE inhibition
Cc1nn2c(-c3ccccc3)nnc2c2ccccc12 | -0.87% (inactive)
COc1ccc(S(=O)(=O)NCc2ccco2)cc1N(C)S(=O)(=O)c1ccccc1 | 2.02% (inactive)
Cc1ccc(N2C(=O)c3ccc(N)cc3C2=O)cc1 | 1% (inactive)
COc1cc(SC)ccc1C(=O)Nc1ccc2c(c1)OCCO2 | 49.8% (inactive)
CC(=O)Nc1ccc(OCC(O)Cn2nc(C)nc2C)cc1 (configuration not stated) | -1.49% (inactive)
COc1ccc(CN(C(=O)c2oc3cc(C)c(C)cc3c2C)C2CCS(=O)(=O)C2)cc1OC (configuration not stated) | 5.1% (inactive)
Cc1ccc(Cl)cc1NS(=O)(=O)c1ccc2oc(=O)ccc2c1 | 15.7% (inactive)
O=C(COC(=O)c1ccc(OC(F)F)cc1)NC(=O)NC1CCCC1 | 2.84% (inactive)
CC(=O)Nc1ccc(NC(=O)CCn2nnc3ccccc32)cc1 | -1.57% (inactive)
C=CCNC(=O)COC(=O)c1cc(S(=O)(=O)N2CCCCC2)ccc1Cl | 0.67% (inactive)
COc1ccc(-c2cc(C(=O)O)c3ccccc3n2)c(OC)c1 | 0.21% (inactive)
O=C(O)c1cc(-c2cccs2)nc2ccc(F)cc12 | -0.75% (inactive)
O=C(O)c1cc(-c2ccc(-c3ccc(F)cc3)o2)nc2ccccc12 | 7.68% (inactive)
COc1ccc(-c2cc(C(=O)N3CCCC3)c3ccccc3n2)cc1 | 3% (inactive)
O=S(=O)(c1ccc(C2CCCCC2)cc1)N1CCOCC1 | 15.3% (inactive)
O=C(CO/N=C/c1ccccc1)Nc1c(F)c(F)c(F)c(F)c1F | 2.75% (inactive)
COc1ccc(NC(=O)CN(C)C(=O)CCCc2nc3ccccc3s2)cc1 | 2.07% (inactive)
Cc1cc(Cl)ccc1OCCCC(=O)N1CCN(C(=O)c2ccco2)CC1 | 17.5% (inactive)
Cc1cc(SCC(=O)c2ccccc2)n2ncc(-c3ccccc3)c2n1 | 4.59% (inactive)
Cc1ccc2nc(C)cc(SCC(=O)N/N=C/c3ccco3)c2c1 | 1.6% (inactive)
CCc1nc2sc3ccccc3c(=O)c2c(=O)n1Cc1ccco1 | 10.5% (inactive)
COc1ccc(Cn2c(-c3ccco3)nc3c(c(=O)c4ccccc4n3C)c2=O)cc1 | 12.4% (inactive)
Cn1c2ccccc2c(=O)c2c(=O)n(Cc3ccco3)c(-c3ccc(C(C)(C)C)cc3)nc21 | 6.32% (inactive)

Compound | CPE inhibition
COc1ccc(Cn2c(-c3ccc(C)cc3)nc3c(c(=O)c4ccccc4n3C)c2=O)cc1 | 3.47% (inactive)
COCCn1c(-c2cccc(Br)c2)nc2c(c(=O)c3ccccc3n2C)c1=O | 45.9% (inactive)
COc1ccc(Cn2c(-c3ccccc3C)nc3c(c(=O)c4ccccc4n3C)c2=O)cc1 | 52.8% (inactive)
CCCCCc1nc2c(c(=O)c3ccccc3n2C)c(=O)n1Cc1ccc(OC)cc1 | 56.9% (inactive)
COCCn1c(-c2ccc(Cl)cc2)nc2c(c(=O)c3ccccc3n2C)c1=O | 8.68% (inactive)
COc1ccc(N2CCN(CCNS(=O)(=O)c3ccc(C)cc3)CC2)cc1 | -1.19% (inactive)
CCCCOc1ccc(Cl)cc1CSc1n[nH]c(C)n1 | -1.27% (inactive)
CC(NC(=O)c1c(F)cccc1Cl)c1ccc(-n2ccnc2)cc1 (configuration not stated) | 2.43% (inactive)
COc1cnn(-c2ccccc2)c(=O)c1SCc1ccc(Cl)c(Cl)c1 | 5.77% (inactive)
Fc1ccccc1NC(=S)N1CCN(C/C=C/c2ccccc2)CC1 | 0.73% (inactive)
Cc1ccc(C)c(S(=O)(=O)N/N=C/c2ccc(N(C)C)cc2)c1 | -0.72% (inactive)
c1ccc2c(c1)nc1n2CN(Cc2ccc3c(c2)OCO3)CN1 | 1.87% (inactive)
Cc1csc(=O)n1CCC(=O)OCC(=O)NNC(=O)c1ccccc1 | -2.48% (inactive)
COc1ccc(CCn2c(-c3ccccc3)nc3c(c(=O)c4ccccc4n3C)c2=O)cc1 | 2.88% (inactive)
COc1ccc(CCn2c(C(C)C)nc3c(c(=O)c4ccccc4n3C)c2=O)cc1 | 4.88% (inactive)
Cc1ccc(NC(=O)c2cn(-c3cccc(C)n3)cn2)cc1 | 3.46% (inactive)
CC(C)C[C@H](NC(=O)c1nc[nH]c1C(=O)NC1CCN(C(=O)OC(C)(C)C)CC1)C(=O)OC(C)(C)C | 0.16% (inactive)
CC(C)C[C@H](NC(=O)c1nc[nH]c1C(=O)N[C@@H](CC(C)C)C(=O)OC(C)(C)C)C(=O)OC(C)(C)C | -5.5% (inactive)
COc1ccc(Cn2cnc3c4cc(F)ccc4n(C)c3c2=O)cc1 | 1.16% (inactive)
Cc1occc1C(=O)Nc1cc(C(C)(C)C)on1 | -1.18% (inactive)
CC(C)(C)c1cc(NC(=O)c2ccco2)no1 | 2.28% (inactive)
COc1ccc(N(C(=O)CNC(=O)c2ccco2)C(C(=O)NC2CCCC2)c2cccnc2)cc1 (configuration not stated) | -0.22% (inactive)
NC(=O)c1ccsc1NC(=O)COC(=O)C1CC2CCCC(C1)C2=O (configuration not stated) | 1.41% (inactive)
